Only a selection was taken, and hits are over-represented in it overall.
nsP2pro primary = inhibitors of chikungunya virus nsP2 protease; Q8JUX6; FRET peptide cleavage, nsP2pro, fluorescence 1 h; Potency, µM (series often up to 24.9 µM), hits mostly inhibitors; 31,000 tested, 1.1% active; calls by dose curve; also: nearly all actives have a fitted effect of over 60% in size
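Purified recombinant nsP2pro (150 nM final) in 10 mM Tris-HCl pH 8.0 with 0.01% Tween 20 was preincubated 15 min at room temperature with compound (7 concentrations, up to 25 uM). FRET peptide 2 substrate (2.5 uM final) was then added; fluorescence was read after 1 h.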
Of the large screens only hits and unclear results are named; the others gave an inactive call; ! = not confirmed by another sample.

O=S1(=O)N=C(Sc2cc(C(F)(F)F)cc(C(F)(F)F)c2)c2ccccc21	none
Cc1cc(C(=O)N2CCc3ncnc(N4CCOCC4)c3CC2)n(C)n1	none
Cc1cc(C)nc(NC(=S)N2CCN(c3ccc(S(C)(=O)=O)cc3F)CC2)c1	none
O=C(NCc1cccc(F)c1)c1nc2c(o1)CCN(CC1CCCC1)CC2	nsP2pro primary 3.5µM
COCCn1c(C)cnc1CCNS(=O)(=O)c1c(C)nn(C)c1C	nsP2pro primary 10µM
O=C(Nc1ccc(Br)c(Br)c1)Nc1cccc(-c2ccncc2)n1	none
COc1ccc(Cl)cc1CNCCSc1nnnn1-c1ccccc1	none
CCCCCC1CC1CC1CC1CCCCCCCC(=O)O (stereo unspecified)	none
COc1cccc(CNc2ccc(S(=O)(=O)Nc3ccccc3)cc2)c1O	none
COc1ccccc1-c1nc(-c2cccc(C(=O)O)c2)no1	none
O=C(N[C@H](c1ccccn1)C1CC(O)C1)c1ccc(Cn2cccn2)o1 (stereo partly specified)	none
CCC(c1ccccc1)c1c(O)c2ccccc2oc1=O (stereo unspecified)	none
CC(CCc1ccc(O)cc1)NCCc1ccc(O)c(O)c1 (stereo unspecified)	none
O=C(c1ccc2ncccc2c1)N1CCOC(c2ccc(Cl)c(Cl)c2)C1 (stereo unspecified)	none
COc1ccc2sc(NC(c3ccc(OC(F)F)cc3)c3ccc4cccnc4c3O)nc2c1 (stereo unspecified)	none
C=C(C)C(=O)OC1C(OC(C)=O)/C(C=O)=C\CC/C(CO)=C/C2OC(=O)C(=C)C21 (stereo unspecified)	nsP2pro primary 1.4µM
CC(C)C(=O)OCC(=O)[C@@]12OC(C3CCCCC3)O[C@@H]1C[C@H]1[C@@H]3CCC4=CC(=O)C=C[C@]4(C)[C@H]3[C@@H](O)C[C@@]12C (stereo partly specified)	none
O=C(c1ccc(Cl)cc1)N1CC(CO)C2(CCNCC2)C1 (stereo unspecified)	nsP2pro primary 7.9µM
CCOC(=O)[C@H](CS)NCCN[C@@H](CS)C(=O)OCC	nsP2pro primary 11.1µM
COc1ccc(CC(C)(C)NC[C@H](O)c2cc(O)cc3c2OCC(=O)N3)cc1	none
CC(C)[C@@](C)(O)[C@@H]1CN(c2nc(-c3[nH]nc4ncccc34)c(F)cc2Cl)CCN1	none
COC(=O)C1=CO[C@@H](O[C@@H]2O[C@H](CO)[C@@H](O)[C@H](O)[C@H]2O)[C@H]2[C@@H]1C=C[C@@]21C=C([C@H](C)O)C(=O)O1	none
CC(C)(C)c1cnc([C@@H]2COCCN2C2CCCCC2)[nH]1	none
COc1ccc(-c2oc3cc(O)cc(O)c3c(=O)c2O)cc1	none
N[C@@H](Cc1ccc(O)c(O)c1)C(=O)O	none
CC(C)c1nn2c(=O)cc(COC(=O)c3ccc4c(c3)OCO4)nc2s1	none
Cc1cc2c(s1)Nc1ccccc1N=C2N1CCN(C)CC1	nsP2pro primary 11µM!
Cc1nn(C)c(C)c1CCC(=O)NCCc1ncc(C)n1Cc1ccc(F)cc1	none
COc1ccccc1C(c1c(O)cc(C)n(Cc2ccco2)c1=O)N1CCCCC1 (stereo unspecified)	none
Cc1ccc(CNCc2cccn2-c2nnc(N3CCCC3)s2)cc1	none
O=C(NCCC1=CCCCC1)c1c(-c2cncnc2)cc(=O)n2c1CCCC2	none
C=C1C(=O)OC2/C=C(\CO)CC/C=C(\C=O)C(O)C(OC(=O)C(C)CC)C12 (stereo unspecified)	none
COc1ccccc1-c1ncc(C)c(NCc2ccc(-c3cccnc3)cc2)n1	none
CCOc1ccc(C(=O)Nc2ccc(-c3nnc4n3CCCCC4)cc2)cc1OCC	nsP2pro primary 10µM
Cc1noc(C)c1[S+](=O)([O-])N1CCn2c(nn(-c3ccc(C(F)(F)F)cc3)c2=O)C1	none
Cc1ccc(CN2CCc3nc(C(=O)Nc4cccnc4)oc3CC2)o1	nsP2pro primary 10µM
C[C@]12CCC3=C4CCC(=O)C=C4CC[C@H]3[C@@H]1CC[C@@]2(O)CC#N	none
CCCN1Cc2ccccc2NC(=O)C12CCNC2 (stereo unspecified)	nsP2pro primary 12.6µM
C=CCc1ccc(O)c(OC)c1	none
CCC(=O)NC(c1ccc(C)cc1)c1cc([N+](=O)[O-])c2cccnc2c1O (stereo unspecified)	none
Cc1ccc(-c2ccc(C(C)Nc3nc(-c4ccccc4C(C)C)ncc3C)cc2)cn1 (stereo unspecified)	none
O=C(CCC1CCCC1)Nc1ccc(-c2nnc3n2CCCC3)cc1	none
Cc1cn([C@@H]2O[C@H](CO)[C@@H](O)[C@H]2O)c(=O)nc1N	none
COc1ccc(CCNC(=O)CCn2c(=O)c3ccccc3n(CC(=O)Nc3cc(Cl)ccc3C)c2=O)cc1OC	none
CN(Cc1ccccc1)Cc1cn(C[C@H]2O[C@@H](CC(=O)NCc3ccc(F)cc3)[C@H](O)[C@@H]2O)nn1	none
CC(=O)Nc1ccccc1	none
CC(N)Cc1c[nH]c2ccccc12 (stereo unspecified)	none
COC(=O)c1ccccc1NC(=O)c1cc2nc(-c3ccccc3)cc(-c3ccccc3)n2n1	none
O=C(N1CCOCC1)N1CCN(c2ccc(Cl)cc2)CC1	none
CCOc1ccc(NC(=O)c2c(NCc3cccnc3)sc3c2CCC(C)C3)cc1 (stereo unspecified)	nsP2pro primary 11.2µM
C=C1[C@@H](C)C2[C@H](Cc3ccccc3)NC(=O)[C@@]23C(/C=C/C[C@H](C)C[C@@](C)(O)/C=C/[C@@H]3OC(C)=O)[C@@H]1O (stereo partly specified)	none
CCc1ccc(NCc2cc3cc(OC)c(OC)cc3n(CC(=O)Nc3cc(C)ccc3C)c2=O)cc1	nsP2pro primary 10µM
CN(C)CCC(=O)N1Cc2ccccc2CC2(CCCN2Cc2cccnc2)C1 (stereo unspecified)	none
O=C(O)C1=C(CSc2nnnn2CS(=O)(=O)O)CS[C@@H]2[C@@H](NC(=O)[C@H](O)c3ccccc3)C(=O)N12	none
C=C1C(=O)O[C@@H]2/C=C(\CO)CC/C=C(\CO)[C@H](OC(C)=O)C(OC(=O)C(C)CC)C12 (stereo partly specified)	none
CC(C)c1nn2c(=O)cc(COC(=O)c3ccco3)nc2s1	nsP2pro primary 13µM
Cn1cc(-c2ccc3c(n2)CN(Cc2ccc(F)cc2)C(=O)CO3)cn1	none
COc1cccc(-c2nc(-c3ccc(C(=O)O)cc3)no2)c1	none
Cc1ccnc(NC(=S)N2CCN(c3ccccc3C(F)(F)F)CC2)c1	none
Nc1nc2c(c(N3CC[C@@H](O)C3)n1)CCN(C(=O)[C@H]1CCCO1)CC2	none
CC(C)n1nccc1-c1ncccc1COc1cccc(O)c1C=O	none
O=C(Nc1cccc(F)c1)c1cc(-c2ccc[nH]2)n[nH]1	none
COc1ncc(-c2ccc3c(Nc4cc(Oc5cc(F)cc(F)c5)cc(C(=O)O)c4)c(S(=O)(=O)NC4CC4)cnc3c2)c(OC)n1	none
O=C(/C=C/c1ccc(O)c(O)c1)O[C@@H](C(=O)O)[C@@H](OC(=O)/C=C/c1ccc(O)c(O)c1)C(=O)O	none
Cn1cc(-c2cnc(Nc3cccnc3)c3c2CCO3)cn1	nsP2pro primary 8.91µM
CN1CCN(c2ccc(Nc3nc(-c4ccncc4)nc4ccccc34)cc2F)CC1	none
